nsP2pro primary – blocks chikungunya virus nsP2 protease peptide cleavage | Q8JUX6 | FRET peptide cleavage, nsP2pro, fluorescence 1 h | Potency, µM (doses to about 24.9 µM), inactives show at the top dose activity change, negative = inhibition, usual class: inhibitors | 1.1% of 31,000 active | AID 1964107; also: nearly all actives have a fitted effect of over 60% in size
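Enzyme 150 nM, substrate 2.5 uM (both final); Tris-HCl 10 mM pH 8.0 + 0.01% Tween 20; cpd up to 25 uM, 7 pts; 15 min preinc., 1 h RT; fluorescence ex 525/em 598.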
CHIKV nsP2 cell – cell-based CHIKV nsP2 protease inhibition, secondary. shares compounds with nsP2pro primary. cell-based CHIKV nsP2 protease reporter assay. Potency, µM (doses to about 51.1 µM), inactives show at the highest dose activity change, negative = inhibition, usual class: inhibitors. 10% of 450 active. AID 1964100; also: nearly all actives have a fitted effect of over 70% in size
CHIKV NSP2 FL – inhibits full-length CHIKV NSP2 enzyme; shares compounds with nsP2pro primary; Full-length CHIKV NSP2 protease enzymatic counterscreen; Potency, µM (series often up to 50.7 µM), for the others: at the top dose activity change, negative = inhibition, most hits filed as inhibitors; 39% of 410 active; also: nearly all actives have a fitted effect of over 65% in size
Furin counter – selectivity counter-screen for CHIKV nsP2 protease inhibitors: human furin. 6% of 410 active. shares compounds with nsP2pro primary. Potency, µM (doses to about 50.6 µM), for the others: top-dose activity change, negative = inhibition, hits mostly inhibitors. Recombinant human furin enzymatic counterscreen, fluorogenic substrate
nsP2 NS23 pep – selectivity test for CHIKV nsP2 protease inhibitors: endogenous NS2/3 peptide; shares compounds with nsP2pro primary; Purified CHIKV nsP2 protease, endogenous NS2/3 peptide cleavage; Potency, µM (doses to about 51 µM), for the others: at the highest dose activity change, negative = inhibition, most hits filed as inhibitors; 34% of 410 active; AID 1964103; also: nearly all actives have a fitted effect of over 55% in size
Papain counter – papain protease inhibition, counterscreen for nsP2pro inhibitors | 5% of 410 active | Potency, µM (series often up to 51 µM), inactives show at the top dose activity change, negative = inhibition, usual class: inhibitors | purified papain protease activity, enzymatic inhibition | shares compounds with nsP2pro primary
nsP2pro confirm – CHIKV nsP2 protease inhibition, confirmatory qHTS | shares compounds with nsP2pro primary | CHIKV nsP2 protease enzymatic activity, qHTS | Potency, µM (doses to about 25.5 µM), for the others: at the top dose activity change, negative = inhibition, hits mostly inhibitors | 43% of 410 active | AID 1964105; also: nearly all actives have a fitted effect of over 75% in size
HCV NS3 counter – HCV NS3/4A protease inhibition, counterscreen | shares compounds with nsP2pro primary | HCV NS3/4A protease biochemical counterscreen | Potency, µM (top dose mostly 50.9 µM), hits mostly inhibitors | 20% of 410 active | AID 1964106; also: nearly all actives have a fitted effect of over 55% in size
Numbers without * were called inactive; i = inactive; u = inconclusive; ! = not active in a repeat; [ ] = dose if it differs, or a comment. Shown is part of a subset that was picked to be rich in hits. Calls follow the shape of the full dose curve. % is scaled to controls: 0 for no effect and ±100 for the full control effect; potency is read from the fitted curve at half-maximal effect.

SMILES	nsP2pro primary	others
CC(C)n1nc(C#Cc2ccccc2)c2c(N)ncnc21	4.4µM*	CHIKV nsP2 cell=87%;CHIKV NSP2 FL=u;Furin counter=u;nsP2 NS23 pep=u;Papain counter=39%;nsP2pro confirm=8µM*;HCV NS3 counter=u
CCC(OC(=O)c1ccc(S(C)(=O)=O)c([N+](=O)[O-])c1)C(=O)NC1C2CC3CC(C2)CC1C3 (centres undefined)	1%
Cc1cc(OCC(=O)N2CCN(CCc3ccccn3)CC2)cc(C)c1Cl	-12%
O=c1oc2c3c(ccc2c2ccccc12)OCN(Cc1ccccc1Cl)C3	1.1µM*	CHIKV nsP2 cell=115%;CHIKV NSP2 FL=-1%;Furin counter=-11%;nsP2 NS23 pep=12µM*;Papain counter=-4%;nsP2pro confirm=4µM*;HCV NS3 counter=i
CCOC(=O)CC(SP(=S)(OC)OC)C(=O)OCC (centres undefined)	8.8µM*	CHIKV nsP2 cell=-23%;CHIKV NSP2 FL=23µM*;Furin counter=-16%;nsP2 NS23 pep=18µM*;Papain counter=u;nsP2pro confirm=5.7µM*;HCV NS3 counter=i
CCOc1ccccc1NC(=O)Cn1c(=O)n(Cc2ccco2)c(=O)c2cccnc21	-8%
CC1=C(O)C(=O)C=C2C1=CC=C1[C@@]2(C)CC[C@@]2(C)[C@@H]3C[C@](C)(C(=O)O)CC[C@]3(C)CC[C@]12C	4.4µM*!	CHIKV nsP2 cell=u;CHIKV NSP2 FL=16µM*;Furin counter=u;nsP2 NS23 pep=4.6µM*;Papain counter=u;nsP2pro confirm=1.8µM*;HCV NS3 counter=21µM*
CCS(=O)(=O)N1CCC(Oc2cccc(C(=O)NCc3ccccn3)c2)CC1	2%
C[C@@]1(C(=O)O)CC[C@]2(C)CC[C@]3(C)C4=CC(=O)c5cc(O)c(O)cc5[C@]4(C)CC[C@@]3(C)[C@@H]2C1	-9%[10 µM]
O=c1c2ccccc2nc2sc(Nc3cccc4ccccc34)nn12	i
O=C(NCc1nc(-c2ncccn2)no1)c1csc(-c2cccs2)n1	-5%
CNC(=O)Oc1ccc2c(c1)[C@]1(C)CCN(C)[C@@H]1N2C	4.4µM*!	CHIKV nsP2 cell=-4%;CHIKV NSP2 FL=-19%;Furin counter=-2%;nsP2 NS23 pep=-16%;Papain counter=-8%;nsP2pro confirm=u;HCV NS3 counter=i
CC(=O)NCCC(=O)N1CCC2(CC1)CC(NC(C)=O)c1ccccc12 (centres undefined)	-13%
NC1CCN(c2nc(-c3ccc(Br)cc3)cs2)CC1	i
COc1cc(C[C@@H]2NCCc3cc(O)c(O)cc32)cc(OC)c1OC	-13%
O=C(/C=C/c1ccc(O)c(O)c1)OC[C@H]1O[C@@H](OC2CCCCC2O)[C@H](O)[C@@H](O)[C@@H]1O (some centres undefined)	54%[10 µM]
O=C(Nc1cccs1)NC1CCN(c2ccc(C(F)(F)F)cn2)C1 (centres undefined)	u	CHIKV nsP2 cell=u;CHIKV NSP2 FL=u;Furin counter=-3%;nsP2 NS23 pep=u;Papain counter=-15%;nsP2pro confirm=u;HCV NS3 counter=i
Cc1ccc(OCC(=O)N2CCN(CCc3ccncc3)CC2)cc1C	-16%
CCc1ccc(C(=O)c2cn(CC(=O)Nc3ccc4c(c3)OCCO4)c3ccc(F)cc3c2=O)cc1	-16%
COc1ccc2c(c1)C(COCc1ccc(S(C)(=O)=O)cc1)CC(C)(C)O2 (centres undefined)	-16%
C=CCNC1=C2C[C@@H](C)C[C@H](OC)[C@H](O)[C@@H](C)/C=C(\C)[C@H](OC(N)=O)[C@@H](OC)/C=C\C=C(/C)C(=O)NC(=CC1=O)C2=O	-23%
O=C(Nc1ccccc1)NC1CCCN(c2ccc3nnc(-c4ccccc4)n3n2)C1 (centres undefined)	-1%
Cc1noc(-c2ccc(-c3noc(-c4ccc([N+](=O)[O-])c(C)c4)n3)cc2)n1	-14%
CCOc1ccc(CCNC(=O)c2cc3ncccc3n2Cc2cccc(C)n2)cc1OCC	i
O=C(Cn1ccc2cc(S(=O)(=O)N3CCCCC3)ccc21)NCc1ccccc1Cl	-14%
SMILES	nsP2pro primary	others
O=C(c1ccc(-c2ccco2)cc1)N1CCOC(c2ccccc2)C1 (centres undefined)	7.9µM*	CHIKV nsP2 cell=u;CHIKV NSP2 FL=10µM*;Furin counter=-3%;nsP2 NS23 pep=u;Papain counter=-13%;nsP2pro confirm=9µM*;HCV NS3 counter=i
c1cncc(CN2CCn3c(nnc3C3CCCNC3)C2)c1 (centres undefined)	u	CHIKV nsP2 cell=7%
CC(C)N1CC2CCC(C1)N2Cc1cccs1	-10%[39.2 µM]
CCOC(=O)[C@H]1O[C@@H]1C(=O)N[C@@H](CC(C)C)C(=O)NCCC(C)C	8.8µM*	CHIKV nsP2 cell=-9%;CHIKV NSP2 FL=16µM*;Furin counter=-9%;nsP2 NS23 pep=u;Papain counter=1.2µM*;nsP2pro confirm=8µM*;HCV NS3 counter=i
CC1(C)O[C@H]2CC(=O)OC[C@]23[C@H]2CC[C@@]4(C)[C@H](c5ccoc5)OC(=O)[C@H]5O[C@]54[C@]2(C)C(=O)C[C@@H]13	-13%
O=C(O)CCc1ccc(-c2cccs2)n1CC(=O)Nc1ccccc1C(F)(F)F	10%	CHIKV nsP2 cell=-7%;CHIKV NSP2 FL=-23%;Furin counter=-16%;nsP2 NS23 pep=-30%;Papain counter=-16%;nsP2pro confirm=u;HCV NS3 counter=i
CC(C)N(CCC(=O)c1ccc2ccccc2c1)Cc1ccccc1	0.56µM*	CHIKV nsP2 cell=u;CHIKV NSP2 FL=0.92µM*;Furin counter=-12%;nsP2 NS23 pep=5.8µM*;Papain counter=96%;nsP2pro confirm=0.5µM*;HCV NS3 counter=i
C[C@]12CC[C@@H](O)C[C@@H]1CC[C@@H]1[C@@H]2CC[C@]2(C)C(=O)[C@@H](Br)C[C@@H]12	1%
Cc1ccc([C@H]2C[C@@H](O)[C@@H](O)[C@@H]2NS(C)(=O)=O)cc1	-5%[39.2 µM]
CC(C)c1ccc(CN2CCCC3(CCN(c4ncccc4C(N)=O)C3)C2)cc1 (centres undefined)	4%
Cc1nc([C@](C)(O)CO)sc1-c1cnc(N)c(O[C@H](C)c2cc(F)ccc2-n2nccn2)c1	7.9µM*	CHIKV nsP2 cell=-21%;CHIKV NSP2 FL=-15%;Furin counter=3%;nsP2 NS23 pep=-23%;Papain counter=22%;nsP2pro confirm=-12%;HCV NS3 counter=i
COc1ccc(S(=O)(=O)Nc2cccnc2Nc2ccc(O)cc2)cc1	u	CHIKV nsP2 cell=-8%;CHIKV NSP2 FL=8%;Furin counter=-13%;nsP2 NS23 pep=i;Papain counter=-9%;nsP2pro confirm=1%;HCV NS3 counter=i
CCCc1ccc(OCC(=O)Nc2scc(-c3cccs3)c2C(=O)OC)cc1	-32%
O=C(Cn1c(=O)oc2cc(S(=O)(=O)NCc3ccccc3)ccc21)NCc1ccc(Cl)cc1	-19%
Cc1ccc([N+](=O)[O-])[c]2c1[O][Hg]2	1.6µM*	CHIKV nsP2 cell=1.4µM*;CHIKV NSP2 FL=u;Furin counter=1.3µM*;nsP2 NS23 pep=5.8µM*;Papain counter=-17%;nsP2pro confirm=0.71µM*;HCV NS3 counter=0.26µM*
O=c1cc(O)c(Cl)c[nH]1	-5%
Cc1cccc(-c2[nH]c(Cc3cccc(C(N)=O)c3)nc2-c2ccc3nccnc3c2)n1	137%
S=C(SSC(=S)N1CCCCC1)N1CCCCC1	2.5µM*	CHIKV nsP2 cell=13µM*;CHIKV NSP2 FL=15µM*;Furin counter=-2%;nsP2 NS23 pep=16µM*;Papain counter=-25%;nsP2pro confirm=3.6µM*;HCV NS3 counter=i
Cc1csc(NC(=O)c2ccc(COc3cccc(Cl)c3)o2)n1	0%
CS(=O)(=O)c1ccc(CC(=O)N[C@H](c2ccccn2)C2CC(O)C2)cc1 (some centres undefined)	i
CN(C)CCc1c[nH]c2ccc(CN3CCN(C)S3(=O)=O)cc12	u	CHIKV nsP2 cell=14%;CHIKV NSP2 FL=-4%;Furin counter=2%;nsP2 NS23 pep=-6%;Papain counter=0%;nsP2pro confirm=-25%;HCV NS3 counter=i
COC(=O)c1ccc(O)c2ncc(-c3ccc(C(=O)N4CCNCC4)cc3)cc12	i
